Records with an inconclusive call do not appear. Activity calls are given as the source filed them. Unless noted, the call rests on the fitted dose curve; in most records, active means well fitted curve in the direction sought with a large enough effect; inconclusive means small, poorly fitted or top-dose-only effect, or another doubt; inactive means no such curve, though single readings can be large; an effect the other way counts as inactive or inconclusive.
Tests used:
[1] = target: Peroxisome proliferator-activated receptor delta (Homo sapiens) (UniProt Q03181); assay: qHTS assay for small molecule agonists of peroxisome proliferator-activated receptor delta signaling (AID 588534; calls by dose curve)
Sequence of Peroxisome proliferator-activated receptor delta (Homo sapiens) (Q03181 whole entry, looked up): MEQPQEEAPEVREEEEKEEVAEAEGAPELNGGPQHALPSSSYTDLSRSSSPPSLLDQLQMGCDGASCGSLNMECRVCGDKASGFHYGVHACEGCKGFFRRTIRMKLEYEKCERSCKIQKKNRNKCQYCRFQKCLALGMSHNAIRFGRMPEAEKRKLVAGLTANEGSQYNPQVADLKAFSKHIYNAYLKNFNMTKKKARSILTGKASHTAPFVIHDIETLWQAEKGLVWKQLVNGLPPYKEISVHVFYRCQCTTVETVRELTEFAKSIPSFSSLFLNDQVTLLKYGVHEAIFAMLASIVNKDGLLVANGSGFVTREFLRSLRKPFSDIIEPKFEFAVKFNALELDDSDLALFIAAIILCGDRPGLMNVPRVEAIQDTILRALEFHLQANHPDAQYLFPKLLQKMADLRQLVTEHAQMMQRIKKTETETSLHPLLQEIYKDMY
How it was run: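 EC50 and efficacy values derive from Hill fits of a concentration series in a beta-lactamase reporter cell assay. Exposure is 18 hrs at 37 C, with CCF4 fluorescence as the readout.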

[2] = qHTS for Inhibitors of the Functional Ribonucleoprotein Complex (vRNP) of Lassa (LASV) Arenavirus: LASV Primary Screen - GLuc reporter signal (AID 1347082; calls by dose curve; tested in HEK293 reporter line; further: series mostly up to about 57 µM; nearly all actives have a fitted effect of over 60% in size)
[3] = qHTS for Inhibitors of the Functional Ribonucleoprotein Complex (vRNP) of Lassa (LASV) Arenavirus: Viability assay - alamar blue signal for LASV Primary Screen (AID 1347083; calls by dose curve; tested in HEK293 reporter line; further: series mostly up to about 57 µM; nearly all actives have a fitted effect of over 80% in size)
[4] = qHTS for Inhibitors of the Functional Ribonucleoprotein Complex (vRNP) of Lymphocytic Choriomeningitis Arenaviruses (LCMV): Viability assay - alamar blue signal for LCMV Primary Screen (AID 1347085; calls by dose curve; tested in HEK293 reporter line; further: series mostly up to about 57 µM; nearly all actives have a fitted effect of over 80% in size)
[5] = target: Nucleoprotein (Lymphocytic choriomeningitis virus (strain Armstrong)) (UniProt P09992); assay: qHTS for Inhibitors of the Functional Ribonucleoprotein Complex (vRNP) of Lymphocytic Choriomeningitis Arenaviruses (LCMV): LCMV Primary Screen - GLuc reporter signal (AID 1347086; calls by dose curve; further: series mostly up to about 57 µM; nearly all actives have a fitted effect of over 70% in size)
Sequence of Nucleoprotein (Lymphocytic choriomeningitis virus (strain Armstrong)) (P09992 whole entry, looked up): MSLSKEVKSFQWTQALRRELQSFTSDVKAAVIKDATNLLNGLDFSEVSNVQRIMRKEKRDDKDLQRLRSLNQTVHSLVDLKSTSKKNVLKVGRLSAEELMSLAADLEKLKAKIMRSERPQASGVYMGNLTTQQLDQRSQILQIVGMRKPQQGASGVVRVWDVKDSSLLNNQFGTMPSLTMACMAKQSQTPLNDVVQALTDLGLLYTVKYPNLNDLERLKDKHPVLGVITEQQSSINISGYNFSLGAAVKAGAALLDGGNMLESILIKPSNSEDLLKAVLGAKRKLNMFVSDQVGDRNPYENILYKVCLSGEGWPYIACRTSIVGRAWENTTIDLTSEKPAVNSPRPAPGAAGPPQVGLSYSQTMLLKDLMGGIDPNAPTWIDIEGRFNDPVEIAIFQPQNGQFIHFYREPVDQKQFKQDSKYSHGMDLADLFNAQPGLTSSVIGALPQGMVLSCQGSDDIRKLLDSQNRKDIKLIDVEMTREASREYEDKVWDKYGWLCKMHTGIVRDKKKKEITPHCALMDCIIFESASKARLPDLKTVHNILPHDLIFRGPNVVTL

[6] = target: Alpha-galactosidase (Coffea arabica) (UniProt Q42656); assay: Counterscreen for Glucocerebrosidase Inhibitors: qHTS Assay for Coffee Bean alpha-Galactosidase at pH 4.5 (AID 957); further: series mostly up to about 77 µM
Sequence of Alpha-galactosidase (Coffea arabica) (Q42656 whole entry, looked up): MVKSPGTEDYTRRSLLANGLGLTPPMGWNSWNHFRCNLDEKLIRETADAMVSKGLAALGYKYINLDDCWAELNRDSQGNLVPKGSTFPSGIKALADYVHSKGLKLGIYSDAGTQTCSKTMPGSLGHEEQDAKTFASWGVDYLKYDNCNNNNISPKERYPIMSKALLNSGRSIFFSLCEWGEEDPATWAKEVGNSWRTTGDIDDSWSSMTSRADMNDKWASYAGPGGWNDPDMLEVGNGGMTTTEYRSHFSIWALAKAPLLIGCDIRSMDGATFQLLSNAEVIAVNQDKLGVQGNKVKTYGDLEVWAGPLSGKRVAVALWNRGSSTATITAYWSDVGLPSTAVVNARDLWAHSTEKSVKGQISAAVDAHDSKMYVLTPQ
How it was run: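 Quantitative HTS of compounds (0.7 nM to 77 uM) against coffee bean alpha-galactosidase at pH 4.5, measuring 4-methylumbelliferone fluorescence released from 80 uM substrate.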

[7] = target: Alpha-galactosidase (Coffea arabica) (UniProt Q42656); assay: Counterscreen for Glucocerebrosidase Inhibitors: qHTS Assay for Coffee Bean alpha-Galactosidase at pH 5.9 (AID 998)
How it was run: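 Enzyme 2 nM + cpd (0.7 nM–77 uM titration) + 4-MU-alpha-Gal 80 uM, pH 5.9 citrate/Tween-20, RT 20 min, NaOH/glycine stop pH 10, fluor 365/440. Normalized to no-enzyme and full-activity controls; Hill-fit AC50.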

[8] = Inducers of the Endoplasmic Reticulum Stress Response (ERSR) in human glioma: Validation (AID 504836)
How it was run: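 Stably transfected U87-MG glioma cells carrying a GRP78-based luciferase sensor; 16 h compound incubation. Luminescence end-point read 10 min after Bright-Glo addition at room temperature.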

Measured: Potency

CC(C)CCCCCCCCCCCCCCC(=O)O
inactive: [1] | [2] | [3] | [4] | [5]

COc1ccc(CCN(C)CCc2ccc(OC)c(OC)c2)cc1OC
not listed: [1]
inactive: all other assays above

N[C@H](C(=O)O)c1cc(O)cc(O)c1
not listed: [1]
inactive: all other assays above

NC(N)=[N+]1CCc2ccccc2C1
not listed: [1]
inactive: all other assays above

CCCCCCCCCC(C)=O
inactive: [1] | [2] | [3] | [4] | [5]

c1ccc(CN2CCC3(CCCc4ccccc43)CC2)cc1
not listed: [1]
inactive: all other assays above

Source: PubChem BioAssay (NCATS)
